This is an account of results in PubChem BioAssay (NCI).

Among the test systems are T-47D breast; BT-549 breast; MDA-MB-435 melanoma; SW-620 colon; MCF7 breast; HCT-116 colon; HCC-2998 colon; KM12 colon.
Common to all, as to assay: NCI-60 one-dose screen, 48 h (100 = growth as untreated, 0 = no growth, -100 = all killed)
Conditions in all cases: 10 µM

This is part of a sample that, as a whole, favours compounds with a hit. Of some 83,000 tested, about 20% had one in any assay.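 Activity criterion: percent growth below 10, measured after cells in 96-well plates were exposed to a single compound concentration for 48 hours.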 Unmarked numbers belong to inactive results. Calls of active or inactive are those of the source.

In the case of `COc1cc(/C=C/C(=O)c2cc(-c3ccccc3)ccc2O)cc(OC)c1OC`, the growth with T-47D breast is 43.4%; with BT-549 breast, 88.8%; in the assay on MDA-MB-435 melanoma it was 55.4%; in the assay on SW-620 colon it was 81.9%; with MCF7 breast, 47%; in the assay with HCT-116 colon it was 61.3%. Further, the growth is 97% in the assay on HCC-2998 colon and 78.6% with KM12 colon.
Consider `COc1ccc(/C(=C/c2cc(OC)c(OC)cc2[N+](=O)[O-])C(=O)O)cc1`, for which the growth was 94.8% in the assay on T-47D breast; 111% with BT-549 breast; 116% in the assay with MDA-MB-435 melanoma; 105% in the assay on SW-620 colon; 105% in the assay on MCF7 breast; 116% in the assay with HCT-116 colon. Besides, the growth in the assay on HCC-2998 colon was 107%; with KM12 colon, 121%.
As to `Cc1ncc([N+](=O)[O-])n1CCOc1ccc(C(=O)/C=C/c2ccc(C(F)(F)F)cc2)cc1`, the growth in the assay on T-47D breast was 51.6%; with BT-549 breast, 68.1%; in the assay with MDA-MB-435 melanoma, 83.1%; in the assay on SW-620 colon, 15.4%; in the assay with MCF7 breast, 12.7%; in the assay on HCT-116 colon, -59% (active). Moreover, the growth is 95.9% with HCC-2998 colon and 14.5% in the assay on KM12 colon.
Turning to `COc1cc(C2c3cc4c(cc3C(O)C(CO)C2CO)OCO4)cc(OC)c1OC` (stereo not given), the growth is 45.7% in the assay on T-47D breast; 58.7% in the assay with BT-549 breast; -53.1% (active) with MDA-MB-435 melanoma; 19.6% in the assay on SW-620 colon; 17.5% with MCF7 breast; 23.1% in the assay on HCT-116 colon. The growth is 40.9% with HCC-2998 colon and 16.1% in the assay with KM12 colon.
Take `CC(=O)Oc1ccc(C2=Cc3ccc(OC(C)=O)cc3OC2C)cc1` (stereo not given): the growth in the assay with T-47D breast was 88.5%; with BT-549 breast, 42.9%; in the assay on MDA-MB-435 melanoma it was 25.2%; in the assay with SW-620 colon, 47%; in the assay with MCF7 breast, 49.1%; in the assay on HCT-116 colon, 38.3%. Also, the growth in the assay with HCC-2998 colon is 78.2%; with KM12 colon, 39%.
Consider `CCOC(=O)c1sc(Nc2ncccn2)nc1-c1ccccn1`, for which the growth in the assay with T-47D breast is 41.8%; in the assay on BT-549 breast it was 89.2%; with MDA-MB-435 melanoma, 103%; in the assay with SW-620 colon, 95.6%; in the assay on MCF7 breast it was 7.18% (active); with HCT-116 colon, 74.2%. For the same molecule, the growth was 80.7% with HCC-2998 colon and 83% with KM12 colon.
As for `COc1ccc(-c2nc(SCC(=O)c3ccc(Br)cc3)[nH]c(=O)c2C#N)cc1`, the growth in the assay with T-47D breast is 93.9%; in the assay on BT-549 breast, 94.2%; in the assay with MDA-MB-435 melanoma it was 100%; in the assay with SW-620 colon, 106%; in the assay on MCF7 breast, 100%; in the assay on HCT-116 colon, 97.4%. Also, the values for the growth in the assay on HCC-2998 colon and in the assay with KM12 colon were 104% and 96.9%, respectively.
For the molecule `CCCCCc1cc[n+](CC(=O)c2ccc(Cl)cc2)cc1`, the growth was 90.6% in the assay with T-47D breast; 86.6% in the assay with BT-549 breast; 86.7% in the assay with MDA-MB-435 melanoma; 83.2% with SW-620 colon; 89.7% in the assay with MCF7 breast; 59% with HCT-116 colon. The results for the growth in the assay on HCC-2998 colon and in the assay on KM12 colon were 91% and 73.4%, respectively.
As to `COc1cc(C)c2sc3ccccc3c(=O)c2c1NCCN(C)C`, the growth in the assay with T-47D breast was 78.4%; with BT-549 breast, 93.8%; in the assay with MDA-MB-435 melanoma it was 12%; in the assay on SW-620 colon it was 34.9%; in the assay with MCF7 breast, 22.2%; with HCT-116 colon it was 43%. Moreover, the growth was 28.9% with HCC-2998 colon and 65% with KM12 colon.
For the molecule `Clc1cc(Cl)c(OCCCCCCN2CCNCC2)c(Cl)c1`, the growth was 39.8% in the assay with T-47D breast; 70.4% in the assay with BT-549 breast; 10.5% in the assay with MDA-MB-435 melanoma; -44% (active) with SW-620 colon; -24.5% (active) with MCF7 breast; 12% in the assay on HCT-116 colon. The growth in the assay on HCC-2998 colon is -34% (active); with KM12 colon it was 21.3%.
For `O=C(O)CNS(=O)(=O)c1ccc(OCCOc2ccc(S(=O)(=O)NCC(=O)O)cc2)cc1`, the growth with T-47D breast is 93.5%; with BT-549 breast, 105%; in the assay with MDA-MB-435 melanoma, 113%; with SW-620 colon it was 103%; in the assay on MCF7 breast, 98.6%; with HCT-116 colon it was 103%. Further, the figures for the growth in the assay with HCC-2998 colon and in the assay with KM12 colon were 98.1% and 99.5%, respectively.
`COc1ccc(S(=O)(=O)Nc2cc(/C=C\c3cc(OC)c(OC)c(OC)c3)ccc2OC)cc1`: the growth with T-47D breast was 71.7%; in the assay with BT-549 breast it was 26.9%; in the assay on MDA-MB-435 melanoma, -37.9% (active); with SW-620 colon it was 21.3%; in the assay on MCF7 breast, -9.99% (active); with HCT-116 colon, 4.3% (active). Besides, the growth in the assay with HCC-2998 colon is 16%; in the assay with KM12 colon, -5.35% (active).
As for `CCC(O)c1ccc(Br)cc1NC(=O)c1cccc(Cl)c1` (stereo not given), the growth in the assay on T-47D breast is 20.8%; in the assay on BT-549 breast, 42.7%; in the assay with MDA-MB-435 melanoma, 16.9%; in the assay with SW-620 colon, 13.8%; in the assay with MCF7 breast, 14.4%; in the assay with HCT-116 colon it was 20.7%. The growth in the assay on HCC-2998 colon is 19.1%; in the assay with KM12 colon it was 26.3%.
As to `CCn1nc(-c2ccc(C(=O)OC)cc2)nc2c(=O)n(C)c(=O)nc1-2`, the growth was 84.1% in the assay with T-47D breast; 98.2% with BT-549 breast; 64.1% in the assay on MDA-MB-435 melanoma; 97.7% with SW-620 colon; 80% in the assay on MCF7 breast; 51.5% with HCT-116 colon. For the same molecule, the results for the growth in the assay on HCC-2998 colon and in the assay on KM12 colon were 116% and 80.4%, respectively.
Take `CCCCCCCCCCCCc1ccc(C(=O)/C=C/C(=O)O)cc1`: the growth in the assay on T-47D breast is 11.6%; with BT-549 breast it was 45%; in the assay with MDA-MB-435 melanoma, 109%; with SW-620 colon, -23.1% (active); with MCF7 breast it was -5.2% (active); in the assay on HCT-116 colon it was -61.3% (active). Further, the growth is 76.2% in the assay on HCC-2998 colon and 97.7% with KM12 colon.
